Data reported in the supplement of paper PMC13380429.

Tested on: Vero E6 infected with SARS-CoV-2
Test: morphology score (similarity to uninfected cells); higher = more like uninfected cells
Settings: 24 h

Structure (SMILES)	morphology score
C[C@H](CCC(=O)O)[C@H]1CC[C@H]2[C@@H]3C[C@H](O)[C@@H]4C[C@H](O)CC[C@]4(C)[C@H]3CC[C@]12C [Hyodeoxycholic acid (HDCA)] (10 µM)	0.109
Cc1cccc(C)c1NC(=O)CN1CCN(CCCC(c2ccc(F)cc2)c2ccc(F)cc2)CC1 [lidoflazine] (10 µM)	0.34
Nc1cc(-c2ccncc2)c[nH]c1=O [amrinone] (10 µM)	0.00166
N[C@@H](Cc1c[nH]c2ccccc12)C(=O)O [tryptophan] (10 µM)	-0.124
COc1cc(-c2cc(-c3cccc(O)c3)cnc2N)cc(OC)c1OC (10 µM)	0.51
OC(CN1CCN(c2cccc(Cl)c2)CC1)C(c1ccccc1)c1ccccc1 (stereo unspecified) (10 µM)	-0.0067
C=CCN1C[C@H](C)N([C@H](c2ccc(C(=O)N(CC)CC)cc2)c2cccc(O)c2)C[C@H]1C (10 µM)	0.1
CC[N+](C)(CC)CCC[n+]1c(-c2ccccc2)c2cc(N)ccc2c2ccc(N)cc21 [propidium-iodide] (10 µM)	0.271
CC[C@H]1CN2CC[C@H]1C[C@@H]2[C@@H](O)c1ccnc2ccc(OC)cc12 [hydroquinidine] (10 µM)	0.301
COc1cc(Br)c(S(=O)(=O)Nc2ccc(Cl)c(O[C@@H]3CCN(C)C3)c2)cc1OC (10 µM)	-0.105
NC(=O)CCCCn1ccc(/N=C(\N)NCC(F)(F)F)n1 (10 µM)	0.00958
O=C(O)c1ccccc1Nc1cc(Cl)ccc1C(=O)O [lobenzarit] (10 µM)	0.04
O=C(NC(=O)c1c(F)cccc1F)Nc1cc(Cl)c(OC(F)(F)C(F)C(F)(F)F)cc1Cl (stereo unspecified) [lufenuron] (10 µM)	-0.0435
O=C(CCCCCCCn1cc(-c2cccnc2)nn1)Nc1ccccc1-c1ccccc1 (0.833333 µM)	-0.143
COc1ccccc1NC(=O)OCC1CCN(C(=O)OC(C)(C)C)CC1 (10 µM)	0.0728
C[C@]12N[C@H](Cc3ccccc31)c1ccccc12 [dizocilpine-(-)] (10 µM)	0.247
COc1ccccc1OC(=O)c1ccccc1OC(C)=O [guacetisal] (10 µM)	0.0562
COc1ccc(C(=O)c2c(C)n(CCN3CCOCC3)c3ccccc23)cc1 [pravadoline] (10 µM)	0.0547

Structure (SMILES)	morphology score
NCC(=O)O (10 µM)	0.146
O=C(CC1NCCCC1O)Cn1cnc2cc(Br)c(Cl)cc2c1=O (stereo unspecified) [halofuginone] (0.833333 µM)	-0.082
Clc1cccc(Cl)c1CSc1nnc(-c2cnccn2)s1 [yoda-1] (10 µM)	0.286
CCN(CC)CCCCC1CCN(CC(=O)N2c3ccccc3C(=O)Nc3cccnc32)CC1 (10 µM)	0.0682
O=C1CCC[C@@H]2[C@H]3CCC[N+]4([O-])CCC[C@@H](CN12)[C@@H]34 (stereo partly specified) [oxymatrine] (10 µM)	-0.00407
N#Cc1cnc2cnc(NCc3cccnc3)cc2c1Nc1ccc(F)c(Cl)c1 (10 µM)	0.0314
Cc1ncc(CO)c(/C=N/NC(=O)c2ccncc2)c1O [pyridoxal-isonicotinoyl-hydrazone] (10 µM)	-0.0797
CC(C)(C)C(=O)NCCCC(=O)O [pivagabine] (10 µM)	0.0513
Cc1nc2c(O)cccc2c(=O)[nH]1 (10 µM)	-0.0261
O=C1Nc2ccc(Cl)cc2[C@@](C#CC2CC2)(C(F)(F)F)O1 [efavirenz] (10 µM)	0.0664
CCCCC[C@H](O)/C=C/[C@H]1[C@H](O)CC(=O)[C@@H]1C/C=C\CCCC(=O)O [dinoprostone] (10 µM)	0.144
Cc1cnc(C(=O)O)c[n+]1[O-] [acipimox] (10 µM)	0.0683
CC[C@@H](c1ccc(F)c(F)c1)n1c(C(=O)OC)c(-c2ccno2)[nH]c1=S (10 µM)	-0.0397
O=C1NCN(c2ccccc2)C12CCN(CCCC(c1ccc(F)cc1)c1ccc(F)cc1)CC2 [fluspirilene] (10 µM)	0.056
CN1[C@@H]2C[C@@H](OC(=O)[C@H](CO)c3ccccc3)C[C@H]1[C@@H]1O[C@@H]12 (10 µM)	0.141
Cc1ccc(-n2nc(C(C)(C)C)cc2NC(=O)Nc2ccc(OCCN3CCOCC3)c3ccccc23)cc1 [doramapimod] (10 µM)	0.482
CCOC(=O)c1ncc2[nH]c3cccc(OC(C)C)c3c2c1C (10 µM)	0.286
CN[C@H](CC(C)C)C(=O)N[C@H]1C(=O)N[C@@H](CC(N)=O)C(=O)N[C@H]2C(=O)N[C@H]3C(=O)N[C@H](C(=O)N[C@H](C(=O)O)c4cc(O)cc(O)c4-c4cc3ccc4O)[C@H](O)c3ccc(c(Cl)c3)Oc3cc2cc(c3O[C@@H]2O[C@H](CO)[C@@H](O)[C@H](O)[C@H]2O[C@H]2C[C@](C)(N)[C@H](O)[C@H](C)O2)Oc2ccc(cc2Cl)[C@H]1O (10 µM)	0.0907
